SMILES strings stand for the structures. The panel holds about 83,000 compounds, 20% with a hit somewhere; the sample as a whole holds those more often.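 The test compound was applied at a single concentration to cells in 96-well plates for 48 hours, and percent growth was recorded.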 Unmarked numbers belong to inactive results. Activity calls are given as the source filed them. The calls were made as follows: active = growth percent below 10; inactive = the rest.

In the assay the test system is SW-620 colon. The assay is described as follows: NCI-60 one-dose screen, 48 h (100 = growth as untreated, 0 = no growth, -100 = all killed). Particulars: 10 µM.
For `COc1cc(/C=C/C(=O)c2ccc(C(F)(F)F)cc2)ccc1Oc1nc(Nc2ccc(F)cc2)nc(N(C)C)n1`, the growth is 50.2%.

As for `Cc1ccc(/C=C/C(=O)c2ccc(NC(=O)CSc3nnc(-c4c[nH]c5ccccc45)n3-c3ccccc3)cc2)c(C)c1`, the growth was 33.2%.

In the case of `COc1ccc(/C=C/C(=O)c2ccc(S(=O)(=O)NCCNc3nc(Nc4ccc(F)cc4)nc(N(C)C)n3)cc2)cc1`, the growth was 26.4%.

With `N#Cc1c(-c2ccc(Cl)cc2)cc(-c2ccccc2)nc1OCc1ccccc1`, the growth was 84%.

`Nc1nnc(-c2c[nH]c3ncccc23)c(-c2c[nH]c3ccc(Br)cc23)n1`: the growth was 54.9%.

For `CC(=O)OC[C@@]1(C)C2CC[C@]3(C)C(CC=C4C5CC(C)(C)CC[C@]5(C(=O)Nc5ccccc5)CC[C@]43C)[C@@]2(C)C[C@@H](OC(C)=O)[C@@H]1OC(C)=O` (some centres not stated), the growth was 36.3%.

Turning to `O=C(CSc1nnc(-c2c[nH]c3ccccc23)n1-c1ccccc1)Nc1ccc(C(=O)/C=C/c2cccc([N+](=O)[O-])c2)cc1`, the growth was 101%.

Take `C/C(=C\c1ccc(O)cc1O)c1ccc2ccc(O)cc2[o+]1`: the growth is 44.8%.

As to `CCCCOc1ccc(Nc2nc3ccccc3nc2Nc2ccc(OCCCC)cc2)cc1`, the growth is 96.3%.

With `Nc1nc(Nc2ccc(Cl)cc2)nn1Cc1cccc(Br)c1`, the growth was 61.9%.

Regarding `COc1ccc(/C=N/N=C(\C)c2ccc3c(c2)Nc2ccccc2S3)cc1O`, the growth was 68.5%.

As for `O=C(CSc1nnc(-c2c[nH]c3ccccc23)n1-c1ccccc1)c1ccc(Br)cc1`, the growth was 79.8%.

Turning to `COC(=O)c1c(C(=O)OC)c2n(c1C)[C@@H]([C@@H](C)[C@H]1CC[C@H]3[C@@H]4CCC5=CC(=O)CC[C@]5(C)[C@H]4CC[C@]13C)SC2`, the growth is 34.2%.

For the compound `COc1ccc(C(=O)/C=C/c2cc(C(F)(F)F)cc(C(F)(F)F)c2)cc1S(N)(=O)=O`, the growth is -58% (active).

Consider `CCCn1c(O)c(N=Nc2nc(-c3cc4ccccc4oc3=O)cs2)c2cc(Br)ccc21`, for which the growth is 106%.

On to `O/N=C(\CSc1nnc(-c2c[nH]c3ccccc23)n1-c1ccccc1)c1ccc(Br)cc1`, for which the growth is -86.3% (active).

Turning to `CC(=O)Oc1ccccc1C(=O)Oc1ccc(C(=O)/C=C/c2ccncc2)cc1`, the growth was 6.33% (active).

On to `CC(=O)C1=C(C)NC(SCC(=O)Nc2ccc(S(=O)(=O)Nc3cc(C)on3)cc2)=NC1c1ccccc1` (configuration not stated), for which the growth was 106%.

Turning to `COc1cc2c3c(n(CCCn4ccnc4)c(=O)c2cc1OC)-c1nc2c(cc1C3=O)OCO2`, the growth is 37%.

With `O=S(=O)(Nc1ncccn1)c1ccc(-n2c(-c3ccc(Br)cc3)nc(-c3ccccc3)c2-c2ccccc2)cc1`, the growth was 48.5%.

Regarding `COc1ccc(-c2cc(C(=O)N=Nc3c(O)[nH]c4ccc(Br)cc34)c3ccccc3n2)cc1`, the growth is -59.9% (active).

As for `CCOC(=O)CNC(=O)CN(Cc1ccccc1)C(=O)[C@@]1(C)CCC[C@]2(C)[C@H]3CC4C(C(C)C)=C[C@]3(CC[C@H]21)[C@@H]1C(=O)CCC(=O)[C@H]41`, the growth is 49.8%.

Consider `CC1(c2ccccc2)NC(=O)N(CC(=O)Nc2ccc(C(=O)/C=C/C=C/c3ccccc3)cc2)C1=O` (configuration not stated), for which the growth was 48.3%.

Turning to `O=c1c2ccccc2nc(COc2ccccc2)n1/N=C/c1ccc(F)cc1`, the growth was 93.2%.

With `COc1ccc(-c2cc(-c3cc(C(=O)c4ccccc4)n4ccc(C)cc34)nc(N)c2C#N)cc1`, the growth is 78.9%.

Consider `COc1cc(C2CC(c3ccc(C)cc3)=Nc3c(N)nc(N)nc3N2)ccc1Oc1nc(Nc2ccc(F)cc2)nc(N(C)C)n1` (configuration not stated), for which the growth was 58.8%.

Regarding `O=C(Nc1cccc(C(F)(F)F)c1)c1cncc(C#Cc2cnc3ccc(N4CCOCC4)nn23)c1`, the growth is 2.23% (active).

With `CC(=O)Nc1ccc(-c2cn(-c3cccc(C(=O)Nc4ccc(F)c(C(F)(F)F)c4)c3)nn2)cn1`, the growth was -8.11% (active).

As for `CN(C(=O)c1ccc(C(F)(F)F)cc1C(F)(F)F)c1sc2c(c1C#N)CCC(=O)C2`, the growth was 18.9%.

Turning to `C#CCNC(=O)CCC(=O)OC[C@]12CC[C@@H](C(=C)C)[C@@H]1C1CC[C@@H]3[C@@]4(C)CCCNC(C)(C)[C@@H]4CC[C@@]3(C)[C@]1(C)CC2` (some centres not stated), the growth is -92.3% (active).

As to `COc1ccc2[nH]cc(/C=N/Nc3ccc(Br)cn3)c2c1`, the growth was 19.2%.

With `[2H]C([2H])([2H])Oc1ccc2ncc(C#Cc3cncc(C(=O)Nc4ccc(CN5CCN(C)CC5)c(C(F)(F)F)c4)c3)n2n1`, the growth is -67.8% (active).

For `COc1ccc(CN2[C@H](C(=O)NCc3ccc(C(=O)NO)cc3)Cc3c([nH]c4ccccc34)[C@H]2C2CC2)cc1`, the growth was 30.9%.

For `O=c1cc(-c2ccccc2)oc2cc(OCCCCNCc3ccccc3)cc(O)c12`, the growth is -39.1% (active).

Take `O=c1[nH]c2ccccc2cc1CSc1ccc(Nc2nccc(-c3ccc(C(F)(F)F)cc3)n2)cc1`: the growth was 31%.

With `CN(C)c1ccc(/C=C/c2nc3ccccc3c(=O)n2CC(=O)Nc2ccccc2)cc1`, the growth was 57.8%.

For `Cc1ccc(-c2nc(Nc3ccc(C)c(S(N)(=O)=O)c3)c3ccccc3n2)cc1`, the growth was 37.2%.

(Values after PubChem BioAssay (NCI).)
